These results are taken from ChEMBL document CHEMBL3988442, “University of Dundee, Small-Polar-MMV Screening Library” (2021).

Molecules are shown by their SMILES. For some of these results: Measured potencies and affinities stand elsewhere.

What all share (parameters): scale not given: direction of the effect not stated beside the values
Assay [1] deals with Protein translocase subunit SecA (Escherichia coli (strain K12)) (UniProt P10408). As to the kind of experiment: Assay to Identify E. coli SecA ATPase Inhibitors. The following applies: 30 µM. Type of assay: functional.
Protein translocase subunit SecA (Escherichia coli (strain K12)), sequence (P10408 whole entry): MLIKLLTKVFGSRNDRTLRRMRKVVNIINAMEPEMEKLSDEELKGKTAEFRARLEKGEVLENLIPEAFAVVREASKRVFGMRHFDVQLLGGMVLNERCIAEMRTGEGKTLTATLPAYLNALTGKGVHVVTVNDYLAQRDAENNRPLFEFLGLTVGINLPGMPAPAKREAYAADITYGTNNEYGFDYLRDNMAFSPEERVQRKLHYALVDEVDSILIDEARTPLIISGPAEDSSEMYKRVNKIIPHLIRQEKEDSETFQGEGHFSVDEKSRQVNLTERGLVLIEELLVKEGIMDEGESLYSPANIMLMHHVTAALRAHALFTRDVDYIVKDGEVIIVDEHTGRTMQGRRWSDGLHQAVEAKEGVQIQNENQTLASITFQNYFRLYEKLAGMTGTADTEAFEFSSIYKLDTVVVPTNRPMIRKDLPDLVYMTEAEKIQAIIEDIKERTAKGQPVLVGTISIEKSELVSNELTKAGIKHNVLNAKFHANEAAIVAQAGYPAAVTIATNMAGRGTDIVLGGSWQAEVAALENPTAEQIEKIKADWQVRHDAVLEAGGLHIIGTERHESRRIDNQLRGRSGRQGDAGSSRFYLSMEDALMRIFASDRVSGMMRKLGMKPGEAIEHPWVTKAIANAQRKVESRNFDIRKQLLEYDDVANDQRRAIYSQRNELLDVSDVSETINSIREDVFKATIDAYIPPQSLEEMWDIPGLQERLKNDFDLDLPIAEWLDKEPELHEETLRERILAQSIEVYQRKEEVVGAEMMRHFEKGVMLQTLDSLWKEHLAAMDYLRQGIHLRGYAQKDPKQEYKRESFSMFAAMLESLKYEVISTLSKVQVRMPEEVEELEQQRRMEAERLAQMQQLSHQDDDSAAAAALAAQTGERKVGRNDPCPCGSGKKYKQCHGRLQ
In assay [2] the target is T1, Ubiquitin-activating enzyme e1, putative (Leishmania donovani (strain BPK282A1)) (UniProt E9BSI1).
T1 sequence (whole entry): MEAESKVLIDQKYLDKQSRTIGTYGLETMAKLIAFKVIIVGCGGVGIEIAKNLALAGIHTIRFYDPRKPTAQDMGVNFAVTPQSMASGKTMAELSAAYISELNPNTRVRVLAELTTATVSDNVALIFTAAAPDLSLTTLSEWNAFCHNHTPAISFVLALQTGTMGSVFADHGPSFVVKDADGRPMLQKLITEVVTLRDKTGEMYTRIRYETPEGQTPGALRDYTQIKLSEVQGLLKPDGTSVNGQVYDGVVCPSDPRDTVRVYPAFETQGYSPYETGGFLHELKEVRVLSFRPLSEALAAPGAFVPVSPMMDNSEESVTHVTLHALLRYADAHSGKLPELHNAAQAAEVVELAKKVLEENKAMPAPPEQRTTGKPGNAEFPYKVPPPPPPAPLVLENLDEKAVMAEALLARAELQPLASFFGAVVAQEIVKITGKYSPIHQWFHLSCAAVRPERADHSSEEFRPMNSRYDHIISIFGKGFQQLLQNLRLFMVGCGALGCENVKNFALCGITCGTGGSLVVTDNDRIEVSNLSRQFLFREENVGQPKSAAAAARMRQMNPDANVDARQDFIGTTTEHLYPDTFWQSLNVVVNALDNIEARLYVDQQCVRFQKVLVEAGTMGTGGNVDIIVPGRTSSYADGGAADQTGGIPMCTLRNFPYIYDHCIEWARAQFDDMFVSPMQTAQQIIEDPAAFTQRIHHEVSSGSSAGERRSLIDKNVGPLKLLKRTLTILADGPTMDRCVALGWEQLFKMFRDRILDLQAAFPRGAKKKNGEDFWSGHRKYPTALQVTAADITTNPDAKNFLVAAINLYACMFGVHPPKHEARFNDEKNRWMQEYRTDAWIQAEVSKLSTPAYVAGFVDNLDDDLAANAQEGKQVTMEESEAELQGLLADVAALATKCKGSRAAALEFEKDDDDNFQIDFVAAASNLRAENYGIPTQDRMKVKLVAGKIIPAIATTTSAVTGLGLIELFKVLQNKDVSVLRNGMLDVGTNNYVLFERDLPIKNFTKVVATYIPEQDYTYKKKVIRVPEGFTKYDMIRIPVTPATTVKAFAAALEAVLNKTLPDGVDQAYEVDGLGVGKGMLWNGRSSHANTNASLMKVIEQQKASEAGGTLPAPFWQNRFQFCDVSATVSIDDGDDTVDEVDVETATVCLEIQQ
As to the kind of experiment: Leishmania donovani Ubiquitin Activating Enzyme (LdE1). The assay is classed as functional. As to conditions: 30 µM.

The target in assay [3] is Sialic acid-binding Ig-like lectin 9 (Homo sapiens) (UniProt Q9Y336). As to the kind of experiment: Hs-Siglec9 ALPHAscreen SOP 20170721. As to conditions: 10 µM.
Sialic acid-binding Ig-like lectin 9 (Homo sapiens), sequence (Q9Y336 whole entry): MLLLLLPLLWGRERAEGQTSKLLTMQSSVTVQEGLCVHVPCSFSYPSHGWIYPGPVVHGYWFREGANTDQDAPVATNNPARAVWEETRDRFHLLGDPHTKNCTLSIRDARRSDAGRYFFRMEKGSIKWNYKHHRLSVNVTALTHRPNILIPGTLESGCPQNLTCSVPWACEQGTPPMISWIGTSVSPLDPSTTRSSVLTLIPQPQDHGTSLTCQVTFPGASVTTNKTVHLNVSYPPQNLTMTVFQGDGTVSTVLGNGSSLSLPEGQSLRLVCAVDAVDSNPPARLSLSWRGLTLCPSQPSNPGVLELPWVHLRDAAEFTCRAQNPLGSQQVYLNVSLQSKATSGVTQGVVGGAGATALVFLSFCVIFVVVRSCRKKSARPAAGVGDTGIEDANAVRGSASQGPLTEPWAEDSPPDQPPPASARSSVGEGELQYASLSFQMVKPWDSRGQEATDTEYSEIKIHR
Assay [4] relates to Trypanosoma cruzi. Briefly: Trypanosoma cruzi phosphomannomutase and mannose-1-phosphate guanylyltransferase assay. Type of assay: functional. The following applies: 10 µM.
In assay [5] the target is T2, Arginase-2, mitochondrial (Homo sapiens) (UniProt P78540).
T2 sequence (whole entry): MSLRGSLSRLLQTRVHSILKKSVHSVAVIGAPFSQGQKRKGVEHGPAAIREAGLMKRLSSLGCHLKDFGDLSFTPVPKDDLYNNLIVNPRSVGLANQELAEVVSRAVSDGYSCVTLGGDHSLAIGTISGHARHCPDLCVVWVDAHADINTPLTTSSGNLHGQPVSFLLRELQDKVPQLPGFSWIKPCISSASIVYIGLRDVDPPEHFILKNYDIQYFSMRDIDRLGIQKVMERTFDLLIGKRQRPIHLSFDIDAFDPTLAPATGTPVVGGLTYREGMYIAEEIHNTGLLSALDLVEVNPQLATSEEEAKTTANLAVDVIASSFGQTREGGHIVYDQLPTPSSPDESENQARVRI
As to the kind of experiment: in vitro enzyme assay to detect the production of urea directly proportional to the activity of Arginase II. Note: in the data most compounds retested in dose-response had high values. Type of assay: functional. The following applies: 33.3 µM.

For assay [6], the target named is T3, Proteasome subunit beta (Trypanosoma cruzi) (UniProt O96673).
T3 sequence (whole entry): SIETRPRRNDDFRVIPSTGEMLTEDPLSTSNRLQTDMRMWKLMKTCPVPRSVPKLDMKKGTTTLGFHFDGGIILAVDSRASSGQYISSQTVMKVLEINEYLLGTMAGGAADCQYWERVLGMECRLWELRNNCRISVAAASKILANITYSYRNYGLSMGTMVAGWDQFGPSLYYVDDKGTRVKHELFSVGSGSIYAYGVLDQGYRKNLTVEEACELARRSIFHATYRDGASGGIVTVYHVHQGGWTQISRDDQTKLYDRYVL
As to the kind of experiment: Trypanosoma cruzi proteasome chymotrypsin-like activity (TcProtChymo) assay. Note: in the data most compounds retested in dose-response had high values. Type of assay: functional. As to conditions: 9.37 µM.

For assay [7], the species on record is Homo sapiens. Briefly: To identify inhibition of the IFN signalling (Jak-Stat) pathway via expression of an eGFP reporter gene under the control of an IFN-stimulated response element (ISRE) containing MxA promoter. The following applies: 30 µM. The assay is classed as functional.
For assay [8], the target named is T4, Tyrosyl-tRNA synthetase, putative (Trypanosoma cruzi (strain CL Brener)) (UniProt Q4DSP6).
T4 sequence (whole entry): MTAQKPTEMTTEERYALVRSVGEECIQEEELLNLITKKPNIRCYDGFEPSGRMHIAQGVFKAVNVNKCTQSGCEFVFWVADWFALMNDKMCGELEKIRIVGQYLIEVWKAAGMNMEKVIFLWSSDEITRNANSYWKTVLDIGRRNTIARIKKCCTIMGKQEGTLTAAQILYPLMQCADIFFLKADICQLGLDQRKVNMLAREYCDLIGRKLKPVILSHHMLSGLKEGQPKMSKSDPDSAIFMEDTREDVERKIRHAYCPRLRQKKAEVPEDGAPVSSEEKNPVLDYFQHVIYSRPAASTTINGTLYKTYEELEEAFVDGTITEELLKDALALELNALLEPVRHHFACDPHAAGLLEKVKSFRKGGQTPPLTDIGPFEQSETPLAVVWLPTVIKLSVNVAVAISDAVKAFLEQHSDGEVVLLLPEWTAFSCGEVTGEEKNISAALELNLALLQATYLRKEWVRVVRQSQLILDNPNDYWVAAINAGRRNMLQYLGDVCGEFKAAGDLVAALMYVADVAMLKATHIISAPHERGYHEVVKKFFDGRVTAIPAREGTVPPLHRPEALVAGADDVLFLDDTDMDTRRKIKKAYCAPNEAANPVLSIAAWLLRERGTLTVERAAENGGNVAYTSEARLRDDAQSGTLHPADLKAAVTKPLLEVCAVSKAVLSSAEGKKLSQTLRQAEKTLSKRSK
Briefly: Trypanosoma cruzi tyrosyl tRNA synthetase (TcYRS) _High Tyrosine SOP. Note: in the data most compounds retested in dose-response had high values. Type of assay: functional. The following applies: 30 µM.

Assay [9] has as its target T4, Tyrosyl-tRNA synthetase, putative (Trypanosoma cruzi (strain CL Brener)). As to the kind of experiment: Trypanosoma cruzi tyrosyl tRNA synthetase (TcYRS) SOP. As to conditions: 30 µM. Type of assay: functional.
The target in assay [10] is Chromo domain-containing protein 1 (Saccharomyces cerevisiae (strain ATCC 204508 / S288c) (Baker's yeast)) (UniProt P32657). Briefly: ScCHD-1 Enzyme Inhibition Assay. Note: in the data most compounds retested in dose-response had high values. Type of assay: functional. The following applies: 30 µM.
Chromo domain-containing protein 1 (Saccharomyces cerevisiae (strain ATCC 204508 / S288c) (Baker's yeast)), sequence (P32657 whole entry, the tested form may be a part): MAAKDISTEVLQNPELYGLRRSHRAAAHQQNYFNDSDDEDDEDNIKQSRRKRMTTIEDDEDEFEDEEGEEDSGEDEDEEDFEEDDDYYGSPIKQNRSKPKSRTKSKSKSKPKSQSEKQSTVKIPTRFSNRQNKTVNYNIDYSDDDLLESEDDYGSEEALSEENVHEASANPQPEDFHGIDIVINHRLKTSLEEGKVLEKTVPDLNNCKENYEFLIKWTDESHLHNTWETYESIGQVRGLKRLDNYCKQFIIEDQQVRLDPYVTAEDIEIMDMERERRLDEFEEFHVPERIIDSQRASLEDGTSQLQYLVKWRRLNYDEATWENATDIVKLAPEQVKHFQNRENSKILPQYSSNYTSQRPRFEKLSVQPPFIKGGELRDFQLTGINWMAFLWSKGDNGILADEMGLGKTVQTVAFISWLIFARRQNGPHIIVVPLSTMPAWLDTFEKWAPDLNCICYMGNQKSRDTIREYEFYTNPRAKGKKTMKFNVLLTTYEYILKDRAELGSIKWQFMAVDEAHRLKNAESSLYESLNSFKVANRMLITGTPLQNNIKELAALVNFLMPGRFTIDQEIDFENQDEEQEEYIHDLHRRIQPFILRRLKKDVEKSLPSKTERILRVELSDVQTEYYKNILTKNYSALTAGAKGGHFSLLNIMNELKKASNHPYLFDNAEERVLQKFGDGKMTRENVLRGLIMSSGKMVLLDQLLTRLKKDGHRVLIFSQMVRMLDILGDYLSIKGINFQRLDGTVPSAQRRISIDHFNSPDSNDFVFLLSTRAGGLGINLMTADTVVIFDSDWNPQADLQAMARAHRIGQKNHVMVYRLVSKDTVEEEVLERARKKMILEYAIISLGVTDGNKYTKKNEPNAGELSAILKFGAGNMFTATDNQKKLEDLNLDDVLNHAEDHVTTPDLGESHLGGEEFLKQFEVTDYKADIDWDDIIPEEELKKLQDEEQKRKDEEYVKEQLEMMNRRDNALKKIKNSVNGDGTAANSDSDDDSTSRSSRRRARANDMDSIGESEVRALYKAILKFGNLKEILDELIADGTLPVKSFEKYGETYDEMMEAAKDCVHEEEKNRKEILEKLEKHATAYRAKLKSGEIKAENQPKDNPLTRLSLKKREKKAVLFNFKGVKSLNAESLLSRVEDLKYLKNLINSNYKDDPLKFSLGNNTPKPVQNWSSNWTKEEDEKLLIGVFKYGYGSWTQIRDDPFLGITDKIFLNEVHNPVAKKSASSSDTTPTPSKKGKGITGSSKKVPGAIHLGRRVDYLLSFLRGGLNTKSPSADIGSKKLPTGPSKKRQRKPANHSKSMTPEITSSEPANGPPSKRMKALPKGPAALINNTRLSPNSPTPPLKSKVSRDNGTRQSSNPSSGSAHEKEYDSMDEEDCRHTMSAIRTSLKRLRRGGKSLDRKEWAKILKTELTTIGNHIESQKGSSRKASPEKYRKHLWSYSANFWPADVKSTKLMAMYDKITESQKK

As for `Cc1ccc(CNC(=O)CN2CCCC(Cn3cncn3)C2)s1` (stereo not given), the Percent Effect in [1] was 0.165%; in assay [2] it was 21.3%; in assay [3], -6.68%; in assay [4], 3.61%; in [5], 3.99%; in [6], 22.3%. For the same compound, the Percent Effect is -8.31% in assay [7], 4.74% in [8], 12.8% in assay [9] and -11.2% in [10].

For the compound `Cc1ccc(N2CCCN(C(=O)c3c(C)oc(C)c3C)CC2)nn1`, the Percent Effect is -6.08% in [1]; 18.7% in assay [2]; 5.84% in [3]; 2.61% in assay [4]; -0.887% in assay [5]; 9.92% in assay [6]. For the same compound, the Percent Effect was 4.96% in assay [7], 4.74% in assay [8], 15.4% in assay [9] and -6.9% in assay [10].

For `CN(C)C(=O)CN1C(=O)CCC12CCN(Cc1cccn1C)CC2`, the Percent Effect in [1] is -0.209%; in assay [2] it was -1.3%; in assay [3] it was 0.456%; in [4], 3%; in assay [5] it was -0.913%; in [6], 11.9%. In addition, the Percent Effect in [7] is 7.89%; in assay [8], 10.6%; in assay [9], 20%; in [10], -9.53%.

On to `CNC(=O)CCCNCc1c(C)nn(C)c1N(C)C`, for which the Percent Effect in [1] was -0.3%; in [2], 0%; in assay [3], 14.5%; in assay [4], 1.22%; in assay [5] it was 2.87%; in assay [6], 2.3%. Also, the Percent Effect in assay [7] was -12.6%; in assay [8], 2.39%; in assay [9] it was 1.21%; in assay [10], -2.02%.

For the compound `O=C(NCC(=O)N1CCc2ccccc2C1)c1ccoc1`, the Percent Effect in assay [1] was -0.143%; in [2], 15.6%; in assay [3] it was -3.75%; in assay [4] it was -7.46%; in assay [5], 1.43%; in assay [6], 18.1%. In addition, the Percent Effect in assay [7] was 23.4%; in assay [8], 3.92%; in assay [9], 9.41%; in [10] it was -10.6%.

For the compound `Cc1ccc2oc(C(=O)N3CCCC(c4noc(C)n4)C3)cc2n1` (stereo not given), the Percent Effect in assay [1] is -2%; in assay [2], 5.13%; in assay [3] it was 1.38%; in assay [4] it was -3.66%; in [5], 4.51%; in assay [6], 3.84%. In addition, the Percent Effect was 11% in [7], 4.31% in assay [8], 8.43% in assay [9] and -2.57% in assay [10].

For the compound `CC(C)n1ccnc1CN1CCCN(C(=O)c2cccnc2O)CC1`, the Percent Effect in [1] is -4.65%; in assay [2], 15.4%; in assay [3] it was -20.6%; in assay [4], 5.54%; in assay [5], 1.64%; in assay [6], 14.9%. In addition, the Percent Effect in assay [7] was -7.69%; in [8] it was 10.1%; in assay [9], 22.9%; in assay [10], -5.81%.
